# According to the supplement of paper PMC12282887:
# ± gives the standard deviation of the averaged measurements.
# Tested on: E. coli BW25113 marRABp lux reporter
# Test: promoter activity interaction Z-score (Lux/OD deviation from empty-vector control); higher = stronger promoter induction by the compound
# Experimental: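 E. coli BW25113 (wild type or ΔmarA/ΔsoxS/Δrob) carrying pTU175 luxCDABE promoter reporters was grown in LB in 384-well plates at 37°C with each of 94 compounds at 4 two-fold concentrations, in biological duplicates. Luminescence and OD600 were read every 30 min for 12 h and integrated as AUC over 8 h (0-8 h WT, 1-9 h mutants). Lux AUC was divided by OD AUC; the interaction score is the residual of a Huber robust fit of each promoter against the empty-vector control, then Z-transformed per promoter.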
smiles,measurement,setting,value
CC[C@H]1OC(=O)[C@H](C)[C@@H](O[C@H]2C[C@@](C)(OC)[C@@H](O)[C@H](C)O2)[C@H](C)[C@@H](O[C@@H]2O[C@H](C)C[C@H](N(C)C)[C@H]2O)[C@](C)(O)C[C@@H](C)CN(C)[C@H](C)[C@@H](O)[C@]1(C)O [Azithromycin],promoter activity interaction Z-score,"0.28 µg/ml, genetic background: wild type",0.645 ± 0.36
same,promoter activity interaction Z-score,"0.28 µg/ml, genetic background: ΔmarA",0.703 ± 1.2
same,promoter activity interaction Z-score,"0.28 µg/ml, genetic background: Δrob",0.528 ± 0.82
same,promoter activity interaction Z-score,"0.28 µg/ml, genetic background: ΔsoxS",0.0278 ± 0.18
same,promoter activity interaction Z-score,"0.56 µg/ml, genetic background: wild type",1.8 ± 0.42
same,promoter activity interaction Z-score,"0.56 µg/ml, genetic background: ΔmarA",1.75 ± 0.93
same,promoter activity interaction Z-score,"0.56 µg/ml, genetic background: Δrob",1.66 ± 0.88
same,promoter activity interaction Z-score,"0.56 µg/ml, genetic background: ΔsoxS",3.09 ± 1.8
same,promoter activity interaction Z-score,"1.1 µg/ml, genetic background: wild type",4.3 ± 0.46
same,promoter activity interaction Z-score,"1.1 µg/ml, genetic background: ΔmarA",4.49 ± 2
same,promoter activity interaction Z-score,"1.1 µg/ml, genetic background: Δrob",2.983 ± 0.0035
same,promoter activity interaction Z-score,"1.1 µg/ml, genetic background: ΔsoxS",4.44 ± 2.6
COc1cccc2c1C(=O)c1c(O)c3c(c(O)c1C2=O)C[C@@](O)(C(=O)CO)C[C@@H]3O[C@H]1C[C@H](N)[C@H](O)[C@H](C)O1 [Doxorubicin],promoter activity interaction Z-score,"0.29 µg/ml, genetic background: wild type",0.237 ± 0.34
same,promoter activity interaction Z-score,"0.29 µg/ml, genetic background: ΔmarA",-0.264 ± 0.2
same,promoter activity interaction Z-score,"0.29 µg/ml, genetic background: Δrob",-0.254 ± 0.1
same,promoter activity interaction Z-score,"0.29 µg/ml, genetic background: ΔsoxS",0.0277 ± 0.11
same,promoter activity interaction Z-score,"0.58 µg/ml, genetic background: wild type",-0.0763 ± 0.21
same,promoter activity interaction Z-score,"0.58 µg/ml, genetic background: ΔmarA",0.0102 ± 0.26
same,promoter activity interaction Z-score,"0.58 µg/ml, genetic background: Δrob",-0.188 ± 0.032
same,promoter activity interaction Z-score,"0.58 µg/ml, genetic background: ΔsoxS",0.0987 ± 0.23
same,promoter activity interaction Z-score,"1.2 µg/ml, genetic background: wild type",0.0323 ± 0.31
same,promoter activity interaction Z-score,"1.2 µg/ml, genetic background: ΔmarA",-0.148 ± 0.1
same,promoter activity interaction Z-score,"1.2 µg/ml, genetic background: Δrob",-0.236 ± 0.064
same,promoter activity interaction Z-score,"1.2 µg/ml, genetic background: ΔsoxS",0.0249 ± 0.092
same,promoter activity interaction Z-score,"2.3 µg/ml, genetic background: wild type",-0.0695 ± 0.11
same,promoter activity interaction Z-score,"2.3 µg/ml, genetic background: ΔmarA",-0.158 ± 0.16
same,promoter activity interaction Z-score,"2.3 µg/ml, genetic background: Δrob",-0.24 ± 0.021
same,promoter activity interaction Z-score,"2.3 µg/ml, genetic background: ΔsoxS",-0.0671 ± 0.12
O=C1CN(/N=C/c2ccc([N+](=O)[O-])o2)C(=O)N1 [Nitrofurantoin],promoter activity interaction Z-score,"0.45 µg/ml, genetic background: wild type",0.183 ± 0.32
same,promoter activity interaction Z-score,"0.45 µg/ml, genetic background: ΔmarA",0.105 ± 0.23
same,promoter activity interaction Z-score,"0.45 µg/ml, genetic background: Δrob",0.131 ± 0.13
same,promoter activity interaction Z-score,"0.45 µg/ml, genetic background: ΔsoxS",0.198 ± 0.24
same,promoter activity interaction Z-score,"0.89 µg/ml, genetic background: wild type",0.503 ± 0.047
same,promoter activity interaction Z-score,"0.89 µg/ml, genetic background: ΔmarA",0.249 ± 0.27
same,promoter activity interaction Z-score,"0.89 µg/ml, genetic background: Δrob",0.252 ± 0.052
same,promoter activity interaction Z-score,"0.89 µg/ml, genetic background: ΔsoxS",0.0792 ± 0.11
same,promoter activity interaction Z-score,"1.8 µg/ml, genetic background: wild type",1.04 ± 0.38
same,promoter activity interaction Z-score,"1.8 µg/ml, genetic background: ΔmarA",0.658 ± 0.16
same,promoter activity interaction Z-score,"1.8 µg/ml, genetic background: Δrob",1.16 ± 0.11
same,promoter activity interaction Z-score,"1.8 µg/ml, genetic background: ΔsoxS",0.447 ± 0.016
same,promoter activity interaction Z-score,"3.6 µg/ml, genetic background: wild type",7.36 ± 0.64
same,promoter activity interaction Z-score,"3.6 µg/ml, genetic background: ΔmarA",4.45 ± 1.7
same,promoter activity interaction Z-score,"3.6 µg/ml, genetic background: Δrob",12.8 ± 0.43
same,promoter activity interaction Z-score,"3.6 µg/ml, genetic background: ΔsoxS",12.2
